From PubChem BioAssay (Tox21)
Where “and” joins values, the source holds several entries; their conditions need not be identical. Identical values can stand only once. Records with an inconclusive call do not appear. Where a call stands in place of a potency, no number is given. Calls of active or inactive are those of the source. Unless noted, calls come from the whole dose curve; as a rule, active = well fitted curve in the direction sought with a large enough effect in the repeat runs; inconclusive = weak or mixed curves; inactive = no such curve, though single readings can be large; an effect the other way counts as inactive or inconclusive.

Legend:
[1] = qHTS assay to identify small molecule antagonists of the thyroid receptor (TR) signaling pathway - cell viability counter screen (AID 743064); note: nearly all actives have a fitted effect of over 50% in size; note: potency is the fitted concentration of half-maximal effect
Outline: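 Viability of T3-stimulated (1 nM final) GH3.TRE-Luc cells is measured by CellTiter-Fluor fluorescence after 23.5 h compound exposure at 37 °C plus 30 min reagent incubation.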

[2] = qHTS assay to identify small molecule antagonists of the thyroid receptor (TR) signaling pathway (AID 743065); note: nearly all actives have a fitted effect of over 55% in size; note: potency is the fitted concentration of half-maximal effect
Outline: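 Antagonism measured as loss of luciferase signal in GH3 cells stably carrying a TRE-luciferase reporter, co-treated with compound and T3 (1 nM final) for 23.5 h at 37 C. Viability was read in the same well by CellTiter-Fluor.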

[3] = tested on: thyroid hormone receptor (rat, GH3 cells); assay: qHTS assay to identify small molecule agonists of the thyroid receptor (TR) signaling pathway (AID 743066; calls by dose curve)
[4] = target: Estrogen receptor (Homo sapiens) (UniProt P03372); assay: qHTS assay to identify small molecule antagonists of the estrogen receptor alpha (ER-alpha) signaling pathway (AID 743069; active = well fitted curve in the direction sought with a large enough effect in the signal ratio in the repeat runs, not every such curve was filed as active; the % refers to the signal ratio; note: potency is the fitted concentration of half-maximal effect)
Outline: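 Antagonist mode: compounds in DMSO were co-added with 17beta-estradiol to ER-alpha-bla HEK293 cells (2% charcoal-stripped serum) and left 18 h at 37C. Reporter inhibition was measured as FRET fluorescence after 2 h LiveBLAzer substrate at room temperature.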

[5] = qHTS assay to identify small molecule antagonists of the estrogen receptor alpha (ER-alpha) signaling pathway - cell viability counter screen (AID 743074; calls by dose curve;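 note: HEK293 cells carrying ER-alpha-UAS-bla reporter stimulated with 17beta-estradiol; nearly all actives have a fitted effect of over 45% in size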)
[6] = target: Estrogen receptor (Homo sapiens) (UniProt P03372); assay: qHTS assay to identify small molecule agonists of the estrogen receptor alpha (ER-alpha) signaling pathway (AID 743075; calls by dose curve;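 note: HEK293 GripTite cells with ER-alpha and UAS-driven beta-lactamase reporter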)
[7] = qHTS assay to identify small molecule antagonists of the estrogen receptor alpha (ER-alpha) signaling pathway using the BG1 cell line - cell viability counter screen (AID 743081);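 note: compound given together with 17beta-estradiol as the ER stimulus; series mostly up to about 70 µM; nearly all actives have a fitted effect of over 45% in size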
Aromatase (Homo sapiens) = Aromatase (Homo sapiens) (UniProt P11511); assay: qHTS assay to identify aromatase inhibitors (AID 743083); note: series mostly up to about 70 µM; nearly all actives have a fitted effect of over 55% in size
[8] = target: Estrogen receptor (Homo sapiens) (UniProt P03372); assay: qHTS assay to identify small molecule agonists of the estrogen receptor alpha (ER-alpha) signaling pathway using the BG1 cell line (AID 743079); note: nearly all actives have a fitted effect of over 20% in size; note: potency is the fitted concentration of half-maximal effect
[9] = qHTS assay to identify small molecule antagonists of the estrogen receptor alpha (ER-alpha) signaling pathway using the BG1 cell line (AID 743080; calls by dose curve;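 note: BG1 cells stimulated with 17beta-estradiol alongside compound; series mostly up to about 70 µM; nearly all actives have a fitted effect of over 25% in size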)
Outline: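 BG1-Luc-4E2 cells (endogenous full-length ER-alpha, stable 4×ERE-luciferase) were starved 5 days in phenol-red-free medium with 10% charcoal-stripped FBS, plated 24 h, then given compound plus 17beta-estradiol for 21.5 h at 37 C; ONE-Glo luminescence read after 30 min.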

Sequence of Aromatase (Homo sapiens) (P11511 whole entry, looked up): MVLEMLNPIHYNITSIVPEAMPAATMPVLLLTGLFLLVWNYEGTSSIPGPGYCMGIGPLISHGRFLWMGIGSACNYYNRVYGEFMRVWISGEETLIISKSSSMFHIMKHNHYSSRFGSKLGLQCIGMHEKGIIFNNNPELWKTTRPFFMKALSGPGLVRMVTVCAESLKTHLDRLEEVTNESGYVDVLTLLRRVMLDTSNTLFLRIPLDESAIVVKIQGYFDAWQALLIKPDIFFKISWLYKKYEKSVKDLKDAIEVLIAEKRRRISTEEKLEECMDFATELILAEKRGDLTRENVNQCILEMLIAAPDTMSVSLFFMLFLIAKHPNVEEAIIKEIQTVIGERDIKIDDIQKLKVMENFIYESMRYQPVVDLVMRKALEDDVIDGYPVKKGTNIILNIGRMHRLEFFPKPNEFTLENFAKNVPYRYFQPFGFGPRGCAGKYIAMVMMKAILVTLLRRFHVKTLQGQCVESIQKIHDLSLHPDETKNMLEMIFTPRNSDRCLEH
Sequence of Estrogen receptor (Homo sapiens) (P03372 whole entry, looked up): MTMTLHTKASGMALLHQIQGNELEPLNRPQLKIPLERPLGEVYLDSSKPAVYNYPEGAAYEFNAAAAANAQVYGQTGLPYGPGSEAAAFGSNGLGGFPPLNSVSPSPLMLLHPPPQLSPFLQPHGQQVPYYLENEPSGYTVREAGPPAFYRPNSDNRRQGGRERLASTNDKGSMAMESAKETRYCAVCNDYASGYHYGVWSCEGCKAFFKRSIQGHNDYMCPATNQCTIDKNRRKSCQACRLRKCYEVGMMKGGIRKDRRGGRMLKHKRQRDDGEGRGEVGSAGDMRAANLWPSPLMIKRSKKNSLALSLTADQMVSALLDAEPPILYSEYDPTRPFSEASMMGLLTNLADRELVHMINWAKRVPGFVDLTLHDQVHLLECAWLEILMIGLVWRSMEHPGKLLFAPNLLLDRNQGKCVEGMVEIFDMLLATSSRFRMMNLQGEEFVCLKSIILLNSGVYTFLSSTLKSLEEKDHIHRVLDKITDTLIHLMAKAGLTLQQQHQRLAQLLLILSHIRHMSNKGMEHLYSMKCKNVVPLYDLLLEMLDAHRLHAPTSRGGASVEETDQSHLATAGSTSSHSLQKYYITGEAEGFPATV

Structure (SMILES) | Potency [1] | Potency [2] | Potency [3] | Potency [4] | Potency [5] | Potency [6] | Potency [7] | Potency (Aromatase (Homo sapiens)) | Potency [8] | Potency [9]
O=C=Nc1ccc(Cl)cc1 | inactive | inactive | inactive | 3.47 µM [inhibitor] (active) | inactive | inactive | inactive | inactive | – | –
COCCOCCO | 30.6 µM (active) | 48.6 µM (active) | inactive | inactive | – | inactive | – | inactive | inactive | –
O=[N+]([O-])c1ccccc1CCl | inactive | inactive | inactive | inactive | inactive | inactive | inactive | inactive | inactive | –
C=CC(=O)OCC(C)O (stereo unspecified) | inactive | inactive | inactive | inactive | – | – | inactive | – | inactive | –
CC(C)=CCOc1c2occc2cc2ccc(=O)oc12 | inactive | inactive | inactive | inactive | inactive | inactive | – | inactive | inactive | inactive
COC(=O)c1cncn1C(C)c1ccccc1 (stereo unspecified) | inactive | inactive | inactive | inactive | inactive | inactive | inactive | inactive | inactive | –
CCOC(=O)C(Cl)C(C)=O (stereo unspecified) | inactive | inactive | inactive | inactive | inactive | inactive | inactive | inactive | inactive | –
CCCCCCC#N | inactive | inactive | inactive | inactive | inactive | inactive | inactive | inactive | inactive | –
CCOc1ccc(C(C)(C)COCc2cccc(Oc3ccccc3)c2)cc1 | inactive | inactive | inactive | inactive | inactive | inactive | inactive | inactive | inactive | –
CS/C(C)=N/OC(=O)N(C)SN(C)C(=O)O/N=C(\C)SC | 27.3 µM (active) | 27.3 µM (active) | inactive | inactive | inactive | inactive | inactive | inactive | inactive | –
C=CCOC(C)=O | inactive | inactive | inactive | inactive | inactive | inactive | inactive | inactive | inactive | –
CCOc1nc(F)cc2nc(S(=O)(=O)Nc3c(Cl)cccc3Cl)nn12 | inactive | inactive | inactive | inactive | inactive | inactive | inactive | inactive | inactive | –
COC(=O)C(Cl)C(=O)OC | inactive | inactive | inactive | inactive | inactive | inactive | inactive | inactive | inactive | –
Cn1cc[n+](C)c1 (tested in a mixture with another compound) | inactive | inactive | inactive | inactive | inactive | inactive | inactive | inactive | inactive | –
N#CCc1ccccc1 | inactive | inactive | inactive | inactive | inactive | inactive | inactive | inactive | inactive | –
CC(=O)C(C)(C)C | inactive | inactive | inactive | inactive | inactive | inactive | inactive | inactive | inactive | –
Cl/C=C\Cl | inactive | inactive | inactive | inactive | inactive | inactive | inactive | inactive | inactive | –
CNC(C)Cc1ccccc1OC (stereo unspecified) | inactive | inactive | inactive | inactive | inactive | inactive | inactive | inactive | inactive | –
CCOP(=S)(OCC)SCSCC | inactive | inactive | inactive | inactive | inactive | inactive | inactive | inactive | 30.6 µM (active) | –
O=[N+]([O-])C(Br)(CO)CO | 23.7 µM (active) and 21.7 µM (active) | 23.7 µM (active) and 24.3 µM (active) | inactive | inactive | inactive | inactive | inactive | inactive | inactive | –
O=C(Nc1ccccc1)Nc1cnns1 | inactive | 61.1 µM (active) | inactive | – | inactive | inactive | inactive | – | – | –
CNP(=O)(OC)Oc1ccc(C(C)(C)C)cc1Cl (stereo unspecified) | inactive | inactive | inactive | – | inactive | inactive | inactive | inactive | inactive | –
CCCCCCCCOC(=O)c1ccc(C(=O)OCCCCCCCC)c(C(=O)OCCCCCCCC)c1 | inactive | inactive | inactive | – | inactive | – | inactive | inactive | – | –
c1ccoc1 | inactive | inactive | inactive | – | inactive | inactive | inactive | inactive | – | inactive
CCCCN(N=O)C(=N)N[N+](=O)[O-] | 62.4 µM (active) | 49.6 µM (active) | inactive | – | inactive | – | inactive | – | – | –
CC(C)N(CCC(C(N)=O)(c1ccccc1)c1ccccn1)C(C)C (stereo unspecified) | inactive | inactive | inactive | – | inactive | – | inactive | inactive | – | –
CN1C(=O)NC(=O)C(C)(C2=CCCCC2)C1=O (stereo unspecified) | inactive | inactive | inactive | – | inactive | – | inactive | inactive | – | –
C=CC(=O)OC | inactive | inactive | inactive | – | inactive | – | inactive | inactive | – | –
O=[N+]([O-])c1cc(C(F)(F)F)cc([N+](=O)[O-])c1Cl | 61.4 µM (active) | inactive | inactive | – | inactive | inactive | – | inactive | – | –
